An excerpt weighted towards active compounds, which were near 2% of everything screened.
LGR2 inh – blocks bursicon-induced cAMP signaling via Drosophila LGR2. HEK293 LGR2, CRE-luciferase, bursicon-stimulated, 4 h. inhibition, % at 9.99 µM. 0.35% of 380,000 active;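 active = drop in luminescence signal, shown as inhibition above about 50% in the replicate tests, limit read from the data, passing the limit was not always enough; inconclusive = probably only some replicates passing the limit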;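 also: agonist challenge used bursicon conditioned medium at about half maximal strength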
Shn3 inh set2 – inhibitors of Schnurri-3 3'UTR reporter in osteoblasts; Clone20 osteoblast Shn3 3'UTR firefly luciferase, 24 h; inhibition, % at 12.5 µM; 0.52% of 360,000 active; AID 588674;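 active = mean inhibition of at least 75% with every replicate also reaching 75%; inconclusive = mean inhibition at least 75% but some replicate below; inactive = mean inhibition below 75%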;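 also: 0% = median of neutral control wells and 100% = pilot-screen positive control compound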
CF NFkB inh – inhibitors of cystic fibrosis induced NF-kB; KKLEB NF-kB-GFP reporter, PAF-induced, GFP fluorescence overnight; inhibition, % at 5 µM; 0.86% of 360,000 active; AID 588850;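 active = at least 50% inhibition at 5 µM, scaled per plate between neutral and stimulator controls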;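 also: PAF is a Pseudomonas aeruginosa culture filtrate used as stimulus; plate controls were PAF-stimulated DMSO wells for no effect and unstimulated DMSO wells for full effect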
EWS-Fli block – EWS/Fli transcriptional activity inhibition | A673 NR0B1-luciferase reporter, viability-normalised | inhibition, % at 12.6 µM | 0.67% of 350,000 active | AID 651661;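 active = mean inhibition of at least 50% after viability correction, with every replicate also passing that limit; inconclusive = mean reaches 50% but only one of two replicates passes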;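 also: firefly luciferase signal divided by Alamar Blue viability fluorescence both relative to DMSO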
PAX8 reporter – lowers PAX8-driven luciferase in RMG-I cells; RMG-I TPO-luciferase reporter, SteadyGlo, 24 h; inhibition, % at 12.6 µM; 1.2% of 360,000 active; AID 652154;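 active = mean replicate inhibition at least 60% with every replicate also reaching 60%; inconclusive = only one of the two criteria is met; inactive = mean below 60% and not all replicates reaching 60%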;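 also: luciferase light reporting Pax8 driven TPO promoter activity; plate controls were median of neutral control wells for no effect and mitoxantrone controls for full effect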
KKLEB cytotox – CF airway cell cytotoxicity counter-screen | AID 602141 | KKLEB CF airway cells viability, ATPlite luminescence, overnight; active compounds read low; cells stimulated with P. aeruginosa culture filtrate | activity change (cytotoxicity), % at 5 µM | 0.36% of 360,000 active;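 active = corrected activity change at or below -50% at 5 µM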
Numbers without * were called inactive; ? = inconclusive; . = not tested or not shown.

SMILES	LGR2 inh	Shn3 inh set2	CF NFkB inh	EWS-Fli block	PAX8 reporter	KKLEB cytotox
COC1(OC)C(/C=C/c2ccc(Cl)cc2)C(C#N)(C#N)C1(OC)OC (centres undefined)	.	18	57*	.	.	-60*
C[C@@H]1CN([C@H](C)CO)C(=O)c2cc(NC(=O)Nc3ccc(C(F)(F)F)cc3)ccc2O[C@@H](C)CCCCO[C@@H]1CN(C)Cc1ccccc1	12	.	.	25	109*	.
Cc1ccc(C(=O)NCc2ccc3c(c2)OCO3)c(Cl)c1	-53	-23	11	-22	-34	-10
COCCn1c(C)cc(C2=NNC(=NC3CC3)SC2)c1C	94*	91*	-19	90*	102*	-2
Cc1ccccc1C(=O)N1CCN(c2ccc(NC(=O)c3ccc([N+](=O)[O-])o3)cc2)CC1	1	99*	64*	61*	9	-20
O=[N+]([O-])c1cc(CN2CCN(c3ccccc3)CC2)c(O)c2ncccc12	31	90*	6	29	43	9
COc1ccc(-c2ccc(CN3C(C(C)C)C(=O)N(Cc4cn(CCC5OCCO5)nn4)CCS3(=O)=O)cc2)cc1OC (centres undefined)	4	-19	29	2	-14	-16
N#C[C@H]1[C@@H](c2ccc(C#CC3CCCCC3)cc2)[C@@H](CO)N1C(=O)Cc1ccccn1	.	.	.	-16	61*	.
Cc1ccc(CC#N)c(-c2c(CC#N)ccc(C)c2C)c1C	7	-6	23	8	7	4
COc1ccc(C(=O)NOCc2ccccc2)cc1	73*	-56	29	14	1	-8
N#Cc1cccc(-c2ccc(C3[C@@H]4CN(C(=O)Nc5ccccc5)C[C@H]3N4)cc2)c1 (some centres undefined)	22	.	.	-1	3	.
CC(=O)Nc1cccc2c1C(=O)N(c1cccc(OC(C)=O)c1)C2=O	13	-7	-8	12	11	10
COc1ccccc1NC(=O)N1CCCCN2[C@H](CO)[C@H](c3ccc(-c4ccccc4)cc3)[C@@H]2C1	.	.	.	-6	1	.
COc1ccccc1C(=O)N1C[C@@H]2[C@H](c3ccccc31)[C@@H](CO)N2CC1CCOCC1	13	.	.	8	1	.
COc1ccccc1S(=O)(=O)N[C@H]1CC[C@H](CC(=O)N2CCCCC2)O[C@H]1CO	5	.	.	-2	-6	.
COc1ccc(C(=O)CSc2nc3ccccc3n2CC(=O)c2ccccc2)cc1	11	4	-4	6	.	-18
O=C(NC1CCCC1)N1CCCCN2[C@H](CO)[C@H](c3ccc(-c4ccccc4)cc3)[C@H]2C1	-3	.	.	8	3	.
CCOC(=O)/C=C/S(=O)(=O)c1ccc(NC(C)=O)cc1	.	97*	90*	.	.	-38
C[C@@H]1CN([C@H](C)CO)C(=O)c2cc(NC(=O)Nc3ccc(F)cc3)ccc2O[C@@H](C)CCCCO[C@H]1CN(C)S(=O)(=O)c1ccccc1	-6	.	.	16	88*	.
C[C@H]1CCCCO[C@H](CN(C)C(=O)Nc2ccc(C(F)(F)F)cc2)[C@@H](C)CN([C@@H](C)CO)C(=O)c2cc(NC(=O)NC3CCCCC3)ccc2O1	12	.	.	6	50	.
COc1ccc(/C=N/NC(=O)c2cccc(NC(C)=O)c2)c(OC)c1	34	-3	2	4	17	-6
CCOc1ccc(/C=C2\SC(=S)N(CCCC(=O)NCCCN3CCOCC3)C2=O)cc1	-18	71	5	81*	50	-12
C=CC(=O)N=c1sc2ccccc2n1-c1ccccc1	-4	10	57*	4	92*	-33
Cc1ccc(S(=O)(=O)Nc2ccc3c(c2)C(=O)N([C@H](C)CO)C[C@@H](C)[C@H](CN(C)C(=O)C2CCCCC2)OCCCC[C@H](C)O3)cc1	5	.	.	13	75*	.
Cc1cc(C(C)(C)C)ccc1OCCCCN1CCCC1	14	16	8	.	18	-5
SMILES	LGR2 inh	Shn3 inh set2	CF NFkB inh	EWS-Fli block	PAX8 reporter	KKLEB cytotox
C[C@H](CO)N1C[C@H](C)[C@H](CN(C)Cc2ccc(Cl)c(Cl)c2)Oc2ccc(NC(=O)CCCN(C)C)cc2C1=O	10	.	.	70*	-9	.
COc1ccc(NC(=O)Nc2nnc(CC(=O)Nc3ccccc3)s2)cc1	8	1	15	1	-21	0
N#C[C@@H]1[C@H](c2ccccc2-c2ccccc2)[C@H](CO)N1C(=O)NC1CCCC1	7	.	.	-3	-9	.
CCC(=O)N1C[C@@H](C)[C@@H](OC)CN(C)C(=O)c2ccc(NC(=O)CC(F)(F)F)cc2OC[C@@H]1C	0	.	.	-5	-39	.
CO[C@H]1CN(C)C(=O)c2ccc(NC(=O)C3CCOCC3)cc2OC[C@@H](C)N(C(=O)c2ccccc2)C[C@H]1C	4	.	.	-4	-9	.
CN1C(=O)c2cc(NC(=O)C3CC3)ccc2OC[C@H]2O[C@H](CC(=O)NCCc3ccncc3)CC[C@H]21	10	.	.	-2	-4	.
Clc1ccccc1-c1ccc2ncnc(NCc3ccc4c(c3)OCO4)c2c1	8	6	18	7	12	-24
CO[C@@H]1CC[C@@H]2CCN(C)C(=O)[C@H](C)CN(C)C(=O)c3cccc(C#N)c3OC[C@H]1O2	-9	.	.	3	-6	.
Cc1ccn2cc(-c3cc4ccccc4oc3=O)nc2c1	46	30	-18	68*	-98	-1
O=C(NCCc1ccccc1)c1ccc2nccnc2c1	68*	-21	-7	35	-3	0
C[C@@H]1CCCCO[C@H](CN(C)Cc2ccc(Cl)c(Cl)c2)[C@@H](C)CN([C@H](C)CO)C(=O)c2cc(NS(=O)(=O)c3ccc(F)cc3)ccc2O1	-10	.	.	-4	21	.
Cc1ccc(S(=O)(=O)Nc2ccc3c(c2)C(=O)N([C@H](C)CO)C[C@H](C)[C@@H](CN(C)Cc2ccc(C(F)(F)F)cc2)OCCCC[C@@H](C)O3)cc1	15	.	.	3	7	.
C[C@H](CO)N1C[C@H](C)[C@H](CN(C)Cc2ccccc2)OCCCC[C@H](C)Oc2ccc(NS(=O)(=O)c3ccc(Cl)cc3)cc2C1=O	11	.	.	9	66*	.
COc1ccc(NC(=O)Nc2ccc3c(c2)CC(=O)N([C@@H](C)CO)C[C@H](C)[C@H](CN(C)C(=O)Nc2ccccc2)O3)cc1	9	.	.	3	8	.
COc1ccc(CCNc2nnc(Sc3nnnn3-c3ccccc3)s2)cc1OC	.	12	44	.	94*	-32
CCCNC(=O)Nc1ccc2c(c1)C(=O)N(C)C[C@H](OC)[C@H](C)CN(Cc1cncnc1)[C@H](C)CO2	7	.	.	0	.	.
Cc1noc(C)c1NC(=O)N(C)C[C@H]1Oc2ccc(NC(=O)CCC(F)(F)F)cc2CC(=O)N([C@@H](C)CO)C[C@@H]1C	20	.	.	-1	-20	.

Screening results as filed in PubChem.
